Read-out in experiment [1]: C-C motif chemokine 2 (Homo sapiens) (UniProt P13500)
Description: BSK_KF3CT_MCP1: BioMAP Diversity Plus: KF3CT Assay for Monocyte Chemoattractant Protein 1 (MCP1/CCL2) Biomarker Activity (AID 2283073). The conditions noted are these: primary human keratinocytes with fibroblasts; actives raise or lower the signal. The method, boiled down: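 Biomarker MCP-1 is measured by ELISA in primary human keratinocytes co-cultured with foreskin fibroblasts, 24 h after chemical treatment; DMSO serves as the negative control and activity baseline.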

Read-out in experiment [2]: Matrix Metallopeptidase 9 (MMP9), MMP9 (gene 4318)
Description: BSK_KF3CT_MMP9: BioMAP Diversity Plus: KF3CT Assay for Matrix Metallopeptidase 9 (MMP9) Biomarker Activity (AID 2283074).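 For AC50: MMP9 protein level quantified by ELISA in the co-culture.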 The following applies: primary human keratinocytes with fibroblasts; actives raise or lower the signal. The method, boiled down: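 ELISA read-out of MMP-9 at 24 h post-dosing in a co-culture of human skin keratinocytes and foreskin fibroblasts. Gain or loss of signal was fitted in both directions against DMSO.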

Read-out in experiment [3]: urokinase plasminogen activator (uPA), PLAU (gene 5328)
Description: BSK_KF3CT_uPA: BioMAP Diversity Plus: KF3CT Assay for urokinase plasminogen activator (uPA) Biomarker Activity (AID 2283075). The following applies: primary human keratinocytes with fibroblasts; actives raise or lower the signal. In outline: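 Skin co-culture (keratinocytes + foreskin fibroblasts), human primary; 24 h post-dose; uPA by ELISA; gain/loss fit vs DMSO baseline.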

Read-out in experiment [4]: CD40, CD40 (gene 958)
Description: BSK_LPS_CD40: BioMAP Diversity Plus: LPS Assay for CD40 Biomarker Activity (AID 2283076). The conditions noted are these: primary human HUVEC with PBMC; actives raise or lower the signal. The method, boiled down:
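Using a multiplexed primary human co-culture (umbilical vein endothelium plus PBMC), CD40 was read by ELISA 24 h after dosing, with cytotoxicity tracked by sulforhodamine B staining of parallel cultures and activity fitted bidirectionally versus DMSO.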

Read-out in experiment [5]: E-selectin (Homo sapiens) (UniProt P16581)
Description: BSK_LPS_Eselectin: BioMAP Diversity Plus: LPS Assay for Eselectin Biomarker Activity (AID 2283077). The following applies: primary human HUVEC with PBMC; actives raise or lower the signal. In outline: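 Dose chemical onto LPS-driven HUVEC/PBMC co-culture; after 24 h, run ELISA for E-selectin; fit up- and down-going responses relative to DMSO control.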

Read-out in experiment [6]: Interleukin-8 (IL8), CXCL8 (gene 3576)
Description: BSK_LPS_IL8: BioMAP Diversity Plus: LPS Assay for Interleukin-8 (IL8) Biomarker Activity (AID 2283078). The conditions noted are these: primary human HUVEC with PBMC; actives raise or lower the signal. In outline: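 In this LPS system, chemical-treated human umbilical vein endothelium/PBMC co-cultures were harvested at 24 h for IL-8 ELISA.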

Read-out in experiment [7]: Interleukin-1 alpha (IL1a), IL1A (gene 3552)
Description: BSK_LPS_IL1a: BioMAP Diversity Plus: LPS Assay for Interleukin-1 alpha (IL1a) Biomarker Activity (AID 2283080). The following applies: primary human HUVEC with PBMC; actives raise or lower the signal. The method, boiled down: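 Primary human HUVEC and PBMC co-culture stimulated with LPS is dosed and harvested at 24 h. Both increases and decreases in ELISA-measured IL-1a are scored relative to DMSO.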

Read-out in experiment [8]: Monocyte Chemoattractant Protein-1 (MCP1), CCL2 (gene 6347)
Description: BSK_LPS_MCP1: BioMAP Diversity Plus: LPS Assay for Monocyte Chemoattractant Protein-1 (MCP1) Biomarker Activity (AID 2283081).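 For AC50: secreted MCP-1 protein quantified by ELISA in culture supernatant.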 The conditions noted are these: primary human HUVEC with PBMC; actives raise or lower the signal. The method, boiled down: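 Values derive from bidirectional fitting against DMSO of ELISA-measured MCP-1 in a human primary endothelial and mononuclear cell co-culture, 24 h after chemical addition under LPS activation.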

Experiment [9] is described as follows: BSK_LPS_PGE2: BioMAP Diversity Plus: LPS Assay for Prostaglandin E2 (PGE2) Biomarker Activity (AID 2283082).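 For AC50: secreted prostaglandin E2 measured by ELISA in LPS-stimulated co-culture.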 The following applies: primary human HUVEC with PBMC; actives raise or lower the signal. In outline:
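PGE2 release measured by ELISA in an LPS-activated co-culture of human umbilical vein endothelial cells and peripheral blood mononuclear cells, read at 24 h post-dosing. DMSO served as baseline for bidirectional curve fitting.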

Read-out in experiment [10]: Macrophage colony-stimulating factor (MCSF), CSF1 (gene 1435)
Description: BSK_LPS_MCSF: BioMAP Diversity Plus: LPS Assay for Macrophage colony-stimulating factor (MCSF) Biomarker Activity (AID 2283083). The conditions noted are these: primary human HUVEC with PBMC; actives raise or lower the signal. The method, boiled down:
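Bidirectional fit versus DMSO of ELISA-measured M-CSF in co-cultured human umbilical vein endothelial cells and PBMC, sampled 24 h after dosing.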

Read-out in experiment [11]: Tissue Factor, F3 (gene 2152)
Description: BSK_LPS_TissueFactor: BioMAP Diversity Plus: LPS Assay for Tissue Factor Biomarker Activity (AID 2283084). The following applies: primary human HUVEC with PBMC; actives raise or lower the signal. In outline:
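Read-out: CD142 ELISA, 24 h. System: LPS-driven human endothelial/PBMC co-culture. Analysis: up- or down-signal fitted against DMSO.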

Read-out in experiment [12]: Vascular cell adhesion molecule 1 (VCAM1), VCAM1 (gene 7412)
Description: BSK_LPS_VCAM1: BioMAP Diversity Plus: LPS Assay for Vascular cell adhesion molecule 1 (VCAM1) Biomarker Activity (AID 2283086). The following applies: primary human HUVEC with PBMC; actives raise or lower the signal. The method, boiled down:
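VCAM-1 quantified by ELISA in an LPS-activated co-culture of human endothelial cells and peripheral blood mononuclear cells, read 24 h post-treatment. Fitted in both directions versus DMSO; parallel SRB staining flags overt cytotoxicity.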

Read-out in experiment [13]: CD38, CD38 (gene 952)
Description: BSK_SAg_CD38: BioMAP Diversity Plus: SAg Assay for CD38 Biomarker Activity (AID 2283087). The following applies: primary human HUVEC with PBMC; actives raise or lower the signal. In outline: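 CD38 quantified by ELISA (fluorescence) in a superantigen-activated endothelial cell–PBMC co-culture at 24 h post-dose. Activity fitted in both directions relative to DMSO; parallel SRB and Alamar Blue cytotoxicity read-outs.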

Read-out in experiment [14]: CD40, CD40 (gene 958)
Description: BSK_SAg_CD40: BioMAP Diversity Plus: SAg Assay for CD40 Biomarker Activity (AID 2283088). The conditions noted are these: primary human HUVEC with PBMC; actives raise or lower the signal. In outline: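 Endpoint derived by fitting increases or decreases versus DMSO controls. CD40 is detected by fluorescence ELISA in a human vascular co-culture of endothelium and PBMC at 24 h.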

Read-out in experiment [15]: CD69, CD69 (gene 969)
Description: BSK_SAg_CD69: BioMAP Diversity Plus: SAg Assay for CD69 Biomarker Activity (AID 2283089).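 For AC50: cell surface CD69 protein quantified by ELISA with fluorescence detection.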 The conditions noted are these: primary human HUVEC with PBMC; actives raise or lower the signal. In outline: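 Primary human vascular co-culture (umbilical vein endothelium with peripheral blood mononuclear cells) exposed to test chemical for 24 h. CD69 levels quantified by fluorescence ELISA; DMSO served as negative control for bidirectional fitting.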

Read-out in experiment [16]: Monocyte Chemoattractant Protein-1 (MCP1), CCL2 (gene 6347)
Description: BSK_SAg_MCP1: BioMAP Diversity Plus: SAg Assay for Monocyte Chemoattractant Protein-1 (MCP1) Biomarker Activity (AID 2283090). The following applies: primary human HUVEC with PBMC; actives raise or lower the signal. The method, boiled down:
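Values derive from bidirectional fitting of ELISA-measured MCP1 against DMSO controls. Readings were taken 24 h after dosing human vascular endothelial cells co-cultured with peripheral blood mononuclear cells under superantigen stimulation.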

Read-out in experiment [17]: E-selectin (Homo sapiens) (UniProt P16581)
Description: BSK_SAg_Eselectin: BioMAP Diversity Plus: SAg Assay for Eselectin Biomarker Activity (AID 2283091). The conditions noted are these: primary human HUVEC with PBMC; actives raise or lower the signal. In outline: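 Endpoint values derive from bidirectional fitting relative to DMSO, using ELISA-measured E-selectin in a human vascular co-culture (umbilical vein endothelium plus PBMC) sampled 24 h after dosing.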

Read-out in experiment [18]: Monokine induced gamma interferon (MIG), CXCL9 (gene 4283)
Description: BSK_SAg_MIG: BioMAP Diversity Plus: SAg Assay for Monokine induced gamma interferon (MIG) Biomarker Activity (AID 2283092). The following applies: primary human HUVEC with PBMC; actives raise or lower the signal. The method, boiled down: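 Endothelial cells and PBMC were co-cultured, exposed to test chemicals, and sampled 24 h later. MIG was measured by ELISA, and responses were fitted in both directions relative to DMSO.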

Read-out in experiment [19]: Tumor necrosis factor (Homo sapiens) (UniProt P01375)
Description: BSK_LPS_TNFa: BioMAP Diversity Plus: LPS Assay for Tumour Necrosis Factor alpha (TNFa) Biomarker Activity (AID 2283085). The conditions noted are these: primary human HUVEC with PBMC; actives raise or lower the signal. In outline: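 TNFa was quantified by ELISA in LPS-activated co-cultures of human endothelial cells and PBMC, 24 h post-dosing. Both increases and decreases versus DMSO were fitted.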

Active and inactive are the calls of the source. Rule for the calls: active = hit-call score of the fitted dose curve at least 0.9, where 1 is the maximum; inactive = score below 0.9.

Sequence of E-selectin (Homo sapiens) (P16581 whole entry, looked up): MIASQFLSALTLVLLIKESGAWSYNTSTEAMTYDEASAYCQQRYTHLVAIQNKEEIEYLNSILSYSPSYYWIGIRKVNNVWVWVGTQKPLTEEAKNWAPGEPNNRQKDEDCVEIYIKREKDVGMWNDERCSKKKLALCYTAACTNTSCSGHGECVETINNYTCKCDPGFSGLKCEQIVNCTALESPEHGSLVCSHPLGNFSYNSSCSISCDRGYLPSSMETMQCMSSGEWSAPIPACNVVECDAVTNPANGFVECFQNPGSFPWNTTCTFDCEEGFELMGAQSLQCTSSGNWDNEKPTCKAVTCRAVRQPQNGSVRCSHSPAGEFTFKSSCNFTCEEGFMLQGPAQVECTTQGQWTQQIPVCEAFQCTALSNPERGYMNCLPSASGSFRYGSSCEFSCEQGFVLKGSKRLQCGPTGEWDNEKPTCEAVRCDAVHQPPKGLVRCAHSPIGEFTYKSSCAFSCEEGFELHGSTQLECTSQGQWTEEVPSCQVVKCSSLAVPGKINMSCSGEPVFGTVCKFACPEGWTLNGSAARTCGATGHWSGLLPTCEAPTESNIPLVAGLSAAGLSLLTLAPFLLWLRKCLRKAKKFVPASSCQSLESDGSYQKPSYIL
Sequence of Tumor necrosis factor (Homo sapiens) (P01375 whole entry, looked up): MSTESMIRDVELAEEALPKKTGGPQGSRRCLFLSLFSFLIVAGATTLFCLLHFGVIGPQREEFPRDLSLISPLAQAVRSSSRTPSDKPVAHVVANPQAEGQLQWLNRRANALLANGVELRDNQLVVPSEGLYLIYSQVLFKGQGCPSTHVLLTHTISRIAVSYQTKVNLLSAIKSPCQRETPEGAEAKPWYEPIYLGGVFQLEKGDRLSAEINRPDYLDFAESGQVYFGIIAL

With `CC[C@H](c1ccc(O)cc1)[C@@H](CC)c1ccc(O)cc1`, the AC50 – broadly, the concentration at which the activity in the assay is half-maximal – was 32.7 µM (active) in experiment [1]; 19.4 µM (active) in experiment [2]; 35 µM (active) in [3]; 17.4 µM (active) in [4]; 33.8 µM (active) in [5]; 35.1 µM (active) in experiment [6]. The AC50 in experiment [7] is 31.3 µM (active); in [8], 33.8 µM (active); in [9], 38.1 µM (active); in [10], 22.4 µM (active); in experiment [11], 32 µM (active); in experiment [12] it was 29 µM (active). Also, the AC50 in experiment [13] is 19.1 µM (active); in experiment [14], 20.7 µM (active); in experiment [15] it was 20.6 µM (active); in experiment [16] it was 23.9 µM (active); in experiment [17], 17.9 µM (active); in [18] it was 32.6 µM (active).

In the case of `CCCCCCCCCCCCc1ccccc1S(=O)(=O)O`, the AC50 in experiment [1] was 24.3 µM (active); in [2], 12 µM (active); in [3] it was 28 µM (active). In addition, the outcome in experiment [4], in experiment [5], in [6], in experiment [7], in [8] and in experiment [9] was inactive. Moreover, the result in [10], in experiment [11], in experiment [19], in [12], in experiment [13] and in experiment [14] was inactive. The result in experiment [15], in [16], in [17] and in experiment [18] was inactive.

As to `CCC(C)(C)C1CCC(O)CC1` (configuration not stated), the result in [1], in [2], in experiment [3], in [4], in [5] and in experiment [6] was inactive. Also, the result in experiment [7], in experiment [8], in experiment [9], in experiment [10], in experiment [11] and in experiment [12] was inactive. Besides, the result in [13], in [14], in [15], in experiment [16], in [17] and in [18] was inactive.

`CCCCCCC(=O)O`: the outcome in experiment [1], in experiment [2], in [3], in experiment [4], in experiment [5] and in [6] was inactive. Further, the outcome in [7], in experiment [8], in experiment [9], in experiment [10], in experiment [11] and in [12] was inactive. Also, the result in experiment [13], in experiment [14], in experiment [15], in experiment [16], in experiment [17] and in experiment [18] was inactive.

On to `Oc1cccc(O)c1`, for which the result in [1], in [2], in [3], in [4], in experiment [5] and in experiment [6] was inactive. Also, the outcome in [7], in experiment [8], in experiment [9], in experiment [10], in [11] and in experiment [19] was inactive. The result in experiment [12], in experiment [13], in experiment [14], in [15], in experiment [16] and in experiment [17] was inactive. The result in experiment [18] was inactive.

Values taken from PubChem BioAssay (EPA / NIEHS).
